Measurements reported in PubChem BioAssay (Tox21).
Unmarked numbers belong to inactive results. Records with an inconclusive call do not appear. Where a call stands in place of a potency, no number is given. Calls of active or inactive are those of the source. Unless noted, the call rests on the fitted dose curve; in most records, active means well fitted curve in the direction sought with a large enough effect in the repeat runs; inconclusive means weak or mixed curves; inactive means no such curve, though single readings can be large; an effect the other way counts as inactive or inconclusive.

Assays:
[1] = qHTS assay for small molecule agonists of the p53 signaling pathway (AID 651631; calls by dose curve; further: nearly all actives have a fitted effect of over 15% in size)
How it was run: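 We treat p53RE-bla HCT-116 cells with compounds for 16 h at 37 °C, add LiveBLAzer B/G FRET substrate for 2 h at room temperature, and measure fluorescence intensity.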

[2] = qHTS assay for small molecules that induce genotoxicity in human embryonic kidney cells expressing luciferase-tagged ATAD5 (AID 651632); further: nearly all actives have a fitted effect of over 15% in size
How it was run: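 Concentration-response screen for ATAD5 upregulation in HEK293T luciferase reporter cells; 16 hr treatment at 37C, then luminescence after 30 min with Amplite at room temperature.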

[3] = qHTS assay for small molecule agonists of the p53 signaling pathway - cell viability (AID 651633; calls by dose curve;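 further: p53RE-bla HCT reporter cells with a stable beta-lactamase p53 reporter; series mostly up to about 83 µM; nearly all actives have a fitted effect of over 30% in size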)
How it was run: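 p53RE-bla cells, seeded at 4,000 per well and rested 5 h at 37 C/5% CO2, received compounds in DMSO for 16 h at 37 C. CellTiter-Glo was then added, and luminescence was read after 30 min at room temperature to gauge cytotoxicity.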

[4] = qHTS assay for small molecules that induce genotoxicity in human embryonic kidney cells expressing luciferase-tagged ATAD5 - cell viability (AID 651634; calls by dose curve; further: nearly all actives have a fitted effect of over 25% in size; further: potency means the concentration at half of the fitted maximal effect)
How it was run: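 15.5 hr compound or vehicle exposure of HEK293T cells expressing luciferase-tagged ATAD5 at 37C; live-cell protease activity is read by fluorescence after 30 min of CellTiter-Fluor.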

[5] = qHTS assay for small molecule disruptors of the mitochondrial membrane potential - cell viability (AID 720634; calls by dose curve;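 further: human HepG2 liver cancer cells; series mostly up to about 83 µM; nearly all actives have a fitted effect of over 20% in size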)
How it was run: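 In this qHTS format, HepG2 cells plated overnight were pinned with compound, incubated 1 hr, and assayed for ATP luminescence with CellTiter-Glo after m-MPI dye addition.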

[6] = qHTS assay for small molecule disruptors of the mitochondrial membrane potential (AID 720635)
How it was run: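 HepG2 cells (2,000/well) attached overnight at 37C, then took compound for 1 hr at 37C, 5% CO2. Mito-MPS dye was added for 30 min; fluorescence was read at 490/535 nm (monomers) and 540/590 nm (aggregates).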

[7] = qHTS assay to test for compound auto fluorescence at 590 nm (red) in HepG2 cells (AID 720674)
How it was run: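 Rose Bengal sodium served as the red fluorophore standard. HepG2 monolayers (overnight attachment, MEM with 10% FBS) were exposed to test compounds for 1 hr at 37 C and read at Ex 540/Em 590 nm.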

[8] = qHTS assay to test for compound auto fluorescence at 535 nm (green) in HepG2 cells (AID 720675)
[9] = qHTS assay to test for compound auto fluorescence at 460 nm (blue) in HEK293 cells (AID 720678)
How it was run: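 Triamterene serves as the blue fluorophore standard. Compound signal at 405/460 nm is read in HEK293 wells (2,000 cells, 10% dialyzed FBS) after overnight treatment at 37C.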

[10] = qHTS assay to test for compound auto fluorescence at 590 nm (red) in HEK293 cells (AID 720679)
How it was run: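 We plated HEK293 cells in 10% dialyzed FBS medium, let them adhere for 4-5 hr, then added 23 nL compound. Overnight at 37C and 5% CO2 preceded fluorescence measurement at 540/590nm.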

SMILES | outcome [1] | Potency [2] | outcome [3] | Potency [4] | outcome [5] | Potency [6] | outcome [7] | outcome [8] | outcome [9] | outcome [10] | fluorescence, relative to Rose Bengal [7] | fluorescence, % of fluorescein control [8] | fluorescence, % of triamterene [9] | fluorescence, % of fluorescent control [10]
CC(C)(C)c1n[nH]c(=S)n(N)c1=O | inactive | inactive | inactive | inactive | inactive | inactive | inactive | inactive | inactive | inactive | – | – | – | –
Nc1ccc([N+](=O)[O-])c(N)c1 | inactive | inactive | inactive | 47.3 µM (active) | inactive | – | inactive | inactive | inactive | inactive | – | – | – | –
Cc1ccc(S(=O)(=O)O)c(C)c1 | inactive | inactive | inactive | inactive | inactive | – | inactive | inactive | inactive | – | – | – | – | –
CCOC(=O)c1ncn2c1CN(C)C(=O)c1cc(F)ccc1-2 | inactive | inactive | inactive | inactive | inactive | inactive | – | inactive | inactive | inactive | – | – | – | –
O=C(NCCc1c[nH]c2ccccc12)c1cccnc1 | inactive | inactive | inactive | inactive | inactive | – | inactive | inactive | inactive | inactive | – | – | – | –
CC(C)=CCOC(=O)c1ccccc1 | inactive | inactive | inactive | inactive | inactive | – | inactive | inactive | inactive | inactive | – | – | – | –
N[C@@H](CCC(=O)Nc1ccc([N+](=O)[O-])cc1)C(=O)O | inactive | inactive | inactive | inactive | inactive | – | inactive | inactive | inactive | – | – | – | – | –
CCOCCOCCOCC | inactive | inactive | inactive | inactive | inactive | – | inactive | inactive | inactive | inactive | – | – | – | –
C[C@H](N)[C@H](O)c1cccc(O)c1 | inactive | inactive | inactive | inactive | inactive | – | – | – | – | – | 0.285% [at 18.6 µM] | 0.0051% [at 18.6 µM] | 2.14% [at 18.6 µM] | -0.0013% [at 18.6 µM]
O=C1c2ccccc2C(=O)C1c1ccccc1 | inactive | inactive | inactive | inactive | inactive | – | – | – | – | – | 0.709% [at 18.6 µM] | 0.0928% [at 18.6 µM] | -0.166% [at 18.6 µM] | 0.0127% [at 18.6 µM]
CO[C@@H]1[C@@H](OC(N)=O)[C@@H](O)[C@H](Oc2ccc3c(O)c(NC(=O)c4ccc(O)c(CC=C(C)C)c4)c(=O)oc3c2C)OC1(C)C | inactive | inactive | inactive | inactive | inactive | – | – | – | – | – | -0.195% [at 18.6 µM] | -0.0594% [at 18.6 µM] | 0.0216% [at 18.6 µM] | –
CNS(=O)(=O)CCc1ccc2[nH]cc(C3CCN(C)CC3)c2c1 | inactive | inactive | inactive | inactive | inactive | – | inactive | inactive | inactive | – | – | – | – | –
Cc1cccc2nccnc12 | inactive | inactive | inactive | inactive | inactive | – | inactive | inactive | inactive | inactive | – | – | – | –
Cc1cc2cc3c(C)cc(=O)oc3c(C)c2o1 | inactive | inactive | inactive | inactive | inactive | – | – | – | – | – | 0.738% [at 18.6 µM] | -0.0056% [at 18.6 µM] | 1.9% [at 18.6 µM] | –
O=C1c2ccccc2C(=O)N1CCl | inactive | inactive | inactive | inactive | inactive | – | inactive | inactive | inactive | inactive | – | – | – | –
CC(C)=O | inactive | inactive | inactive | inactive | inactive | inactive | – | inactive | inactive | inactive | – | – | – | –
COCCOCCOCCOCCO | inactive | inactive | inactive | inactive | inactive | – | inactive | inactive | inactive | inactive | – | – | – | –
COC(=O)[C@@H]1[C@H]2C[C@H]3c4[nH]c5ccccc5c4CCN3C[C@@H]2CC[C@@H]1O | inactive | inactive | inactive | inactive | inactive | inactive | – | inactive | inactive | inactive | – | – | – | –
O=C(CCNNC(=O)c1ccncc1)NCc1ccccc1 | inactive | inactive | inactive | inactive | inactive | inactive | – | inactive | inactive | inactive | – | – | – | –
Cc1c(I)c(=O)n(-c2ccccc2)n1C | inactive | inactive | inactive | inactive | inactive | – | inactive | inactive | inactive | inactive | – | – | – | –
C=C1CC/C=C(\C)CC[C@@H]2[C@@H]1CC2(C)C | inactive | inactive | inactive | inactive | inactive | – | inactive | inactive | inactive | inactive | – | – | – | –
CC(N)C(=O)OC(C)(C)Cc1ccc(Cl)cc1 (centres undefined) | inactive | inactive | inactive | inactive | inactive | – | inactive | inactive | inactive | inactive | – | – | – | –
C=C(C)C(=O)OCCN(CC)CC | inactive | inactive | inactive | inactive | inactive | inactive | – | inactive | inactive | inactive | – | – | – | –
NC(CO)C(=O)NNCc1ccc(O)c(O)c1O (centres undefined) | inactive | inactive | inactive | inactive | inactive | – | inactive | inactive | inactive | – | – | – | – | –
CCCCCCN | inactive | inactive | inactive | inactive | inactive | – | inactive | inactive | inactive | – | – | – | – | –
